Screens from PubChem BioAssay.
An excerpt weighted towards active compounds, which were near 7% of everything screened.
ATXN2 expr inh = ATXN2 expression inhibition; hit rate 0.72% among 360,000; HEK-293 ATXN2-luciferase reporter, luminescence, 24 h; Potency, µM (highest dose often 57 µM), usual class: inhibitors; also: nearly all actives have a fitted effect of over 55% in size
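ATXN2-luciferase reporter cells (luciferase flanked by upstream and downstream ATXN2 gene portions) were treated 24 h at 37 °C with compounds at up to 57 uM. SteadyGlo luminescence gave expression; GF-AFC fluorescence gave viability.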
IL1B secr inh = inhibitors of inflammasome signaling (IL-1 beta secretion); THP-1 LPS/ATP IL-1B secretion, AlphaLISA, 16 h; active compounds read low; hit rate 4.7% among 360,000; activity change, % at 57.5 µM; in the data active = activity change below about -50%; inconclusive = mostly about -30% to -49%
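Secreted IL-1B measured by AlphaLISA bead assay after 16 h compound exposure of THP-1 cells; compounds (final up to 57.5 uM) added 1 h before LPS (250 ng/mL) and ATP (1.25 mM) stimulation; lower signal means less secretion.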
Integrin act MD = integrin-mediated muscular dystrophy alleviation activation; alpha7betagal myoblasts, beta-gal FDG fluorescence, 48 h; Potency, µM (series often up to 38.3 µM), most hits filed as activators; hit rate 0.064% among 350,000; AID 624291; also: nearly all actives have a fitted effect of over 60% in size
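Alpha7betagal+/- myoblasts (passage 13) were plated 16-24 hr, then exposed to compounds (1:260 dilution of DMSO stock) for 48 hours at 37C. After MPER lysis, β-galactosidase reporter activity was read as FDG fluorescence (ex 480/em 540) after 30 minutes.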
S2 tox = viability counter-screen for ATXN expression inhibitors | hit rate 0.49% among 400,000 | S2 cells (HEK-293 line with an ATXN2-luciferase reporter) viability, CellTiter-Fluor protease fluorescence, 24 h | Potency, µM (highest dose often 56.7 µM), usual class: cytotoxic | AID 651635; also: nearly all actives have a fitted effect of over 40% in size
DRD3 agonist = activates the human D3 dopamine receptor. D3R DiscoveRx beta-arrestin cells, luminescence, 90 min. max activation, %. hit rate 0.58% among 410,000; in the data active = max activation above about 30%
Target sequence (P35462 whole entry, looked up): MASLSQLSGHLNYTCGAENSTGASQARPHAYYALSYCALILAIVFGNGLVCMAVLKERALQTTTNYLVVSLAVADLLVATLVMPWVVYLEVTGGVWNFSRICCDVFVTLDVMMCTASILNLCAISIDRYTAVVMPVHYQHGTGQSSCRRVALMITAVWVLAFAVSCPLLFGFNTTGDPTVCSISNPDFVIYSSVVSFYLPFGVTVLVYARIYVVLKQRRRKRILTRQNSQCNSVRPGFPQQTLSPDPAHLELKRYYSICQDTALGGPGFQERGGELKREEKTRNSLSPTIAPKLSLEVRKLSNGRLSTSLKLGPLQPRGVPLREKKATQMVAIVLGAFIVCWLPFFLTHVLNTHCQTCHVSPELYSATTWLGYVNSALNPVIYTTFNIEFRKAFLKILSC
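Agonist mode: compounds and dopamine controls were applied to plated cells for 90 min at 37 degrees C after an overnight attachment at 1500 cells/well. Luminescent read-out followed 30 - 60 minutes at room temperature with DiscoveRx detection reagent.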
DRD3 antagonist = D3 dopamine receptor (human) antagonism; D3R cells, DiscoveRx beta-arrestin luminescence, antagonist mode; active compounds read low; hit rate 2.5% among 360,000; P35462; max response, negative = inhibition, %; AID 652054; in the data active = max response below about -50%; inconclusive = no clear call, values can overlap the other calls
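Cells expressing the human receptor were seeded at 1500 cells/well, incubated overnight at 37 degrees C in 5% CO2, then exposed to library compounds with dopamine controls for 90 minutes at 37 degrees C before luminescent detection.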
Of the large screens only hits and unclear results are named; the others gave an inactive call; ! = repeats disagree. Unless noted, calls follow the shape of the dose curve; as a rule, active = well fitted curve in the direction sought with a large enough effect; inconclusive = small, poorly fitted or top-dose-only effect, or another doubt; inactive = no such curve, though single readings can be large; an effect the other way counts as inactive or inconclusive.

COc1ccc(C=CC(=O)c2ccc(OCc3ccccc3)c(OC)c2)cc1OC	S2 tox inconclusive (no result: ATXN2 expr inh)
COc1ccc(F)cc1C(=O)C1CCCN(Cc2cn(C)c3ccccc23)C1 (stereo not given)	ATXN2 expr inh inconclusive, IL1B secr inh -78, S2 tox inconclusive, DRD3 antagonist -92
COc1ccc(CCN2C(=O)c3cccc4c(C(=O)N5CCCCC5)ccc(c34)C2=O)cc1OC	ATXN2 expr inh inconclusive, S2 tox inconclusive
CCC/C(C#CCCN1C(=O)c2ccccc2C1=O)=C1/c2ccccc2C(=O)N1c1ccccc1	ATXN2 expr inh inconclusive, S2 tox inconclusive
CN1CCN(Cc2c(O)ccc3occ(C(=O)c4ccccc4)c23)CC1	S2 tox inconclusive
COc1ccc(C2CC(c3ccccc3)=NN2C(=O)CSc2ncccn2)cc1 (stereo not given)	IL1B secr inh inconclusive
COc1ccc(NC(=O)CSc2nc3ccccc3nc2N2CCOCC2)c(OC)c1	S2 tox 4.5µM!
NC(=O)CC(NC(=O)c1ccccc1)c1ccc(N2CCCCCC2)c([N+](=O)[O-])c1 (stereo not given)	none
O=C(CSc1nnc(-c2ccccn2)n1Cc1ccccc1)N1CCOCC1	none (no result: ATXN2 expr inh)
CC1(C)CC(=O)C=C(C#CC2(O)CCCCC2)C1	ATXN2 expr inh inconclusive, IL1B secr inh -108, S2 tox 16µM
COc1ccc2nc(COC(=O)c3cccs3)c(C(C)=O)[n+]([O-])c2c1	none (no result: ATXN2 expr inh)
O=C(CSc1n[nH]c(-c2cccs2)n1)N1CCN(S(=O)(=O)c2ccc3ccccc3c2)CC1	DRD3 antagonist -69.7
Cc1ccccc1-n1c(SCc2cc(=O)n3ccccc3n2)nc2[nH]ncc2c1=O	none
Cc1ccc(C(=O)Nc2ccccc2C(=O)O)cc1S(=O)(=O)Nc1ccc(Br)cc1	DRD3 agonist 34
O=C(Nc1cccc(-n2cccn2)c1)C1CCCN(Cc2cc3ccccc3[nH]2)C1 (stereo not given)	IL1B secr inh -60, S2 tox inconclusive
Cn1c(C(=O)O)c(CC(=O)NCc2cccnc2)c2ccccc21	none
CC(O)CNCCCCOc1ccc(OCc2ccccc2)cc1 (stereo not given)	IL1B secr inh -56 (no result: S2 tox)
CCOc1ccc2[nH]c3c(NCCN(CC)CC)ncnc3c2c1	IL1B secr inh -96.1, Integrin act MD inconclusive
CC(=O)N1CCc2cc(S(=O)(=O)CCC(=O)N3CCN(c4ccccc4F)CC3)ccc21	none
CC(COc1ccccc1)N1CCC(CO)(CCc2ccccc2)CC1 (stereo not given)	IL1B secr inh -67, DRD3 antagonist -62
Cc1ccc(OCCC(=O)OCC(=O)Nc2ccccc2)cc1	none
O=C(CCc1ccccc1)c1ccc2c(c1)OCCCO2	none
Cc1ccc2c(c1)C(=O)C(=O)N2CCCOc1ccccc1	DRD3 antagonist -50
COc1cc(=O)n(C)c2ccccc12	Integrin act MD 2.2µM
CC(=O)Nc1ccc(-c2noc(-c3csc([C@@H]4C[C@H](O)[C@@H](CO)O4)n3)n2)cc1	IL1B secr inh -54.6 (no result: Integrin act MD)
O=C(Nc1ccc(OCC(=O)N2CCOCC2)cc1)Nc1cccc2ccccc12	none
O=C(CSc1nc2cc3ccccc3cc2[nH]1)Nc1ccc(F)cc1	none
CCOc1ccccc1N1CC(c2nc3ccccc3n2CCOc2ccc(OC)cc2)CC1=O (stereo not given)	ATXN2 expr inh inconclusive, S2 tox 31.6µM (no result: IL1B secr inh, Integrin act MD, DRD3 antagonist)
CC1(C)Cc2c(sc3nn[nH]c(=O)c23)CO1	none
CC(=O)c1ccc(N2CCN(C(=O)Nc3ccc(F)cc3F)CC2)cc1	none
COc1ccc(CCN2C(=O)/C(=C\c3ccco3)SC2=S)cc1OC	S2 tox inconclusive, DRD3 agonist 59.0
Cc1ccc(Nc2c(-c3ccccn3)nc3cc(C)ccn23)cc1	ATXN2 expr inh 3.55µM, IL1B secr inh -100.2, S2 tox inconclusive, DRD3 antagonist -88.1
CC1=C(C(=O)OCc2ccccc2)C(c2ccc(C)o2)C2=C(CCCC2=O)N1 (stereo not given)	none
Cc1ccc(O)c(CNc2cnc3ccccc3c2)c1	IL1B secr inh -88.1
C[C@H]1COC(=O)[C@H](Cc2ccc(F)cc2)C/C=C\C[C@H](CC(=O)NCCO)C(=O)N1	DRD3 agonist 30
COc1ccc(C2CC(=O)Oc3c(C(CCN4CCCCC4)c4ccc(N(C)C)cc4)c(OC)cc(OC)c32)cc1 (stereo not given)	S2 tox 8.91µM, DRD3 antagonist -57.6
CC(CN1CCCC1)OC(=O)c1ccccc1Cl (stereo not given)	DRD3 antagonist inconclusive
Cn1c(SCC(=O)NC2CCCC2)nnc1-c1ccco1	none
O=C(/C=C/c1cccc([N+](=O)[O-])c1)Nc1cccc(NC(=O)c2cccs2)c1	IL1B secr inh -60
CN=c1scc(C)n1/N=C/c1ccc(O)cc1	none
O=C(CCN1C(=O)/C(=C/c2ccc(F)cc2)SC1=S)NCCc1cnc[nH]1	S2 tox inconclusive
O=C(/C=C/c1ccc([N+](=O)[O-])cc1)Nc1cccnc1	none
CCN1CCN(CCCNC(=O)c2ccc3nc(Cc4ccc(OC)cc4)oc3c2)CC1	none (no result: ATXN2 expr inh, IL1B secr inh, Integrin act MD, S2 tox, DRD3 antagonist)
O=C(Cn1cnc2ccccc21)NC(c1ccccc1)c1ccccc1	none
CC(C)Oc1ccc(C(=O)Nc2nnc(SCC(=O)N3CCOCC3)s2)cc1	ATXN2 expr inh 10µM
COc1ccccc1N1CCN(S(=O)(=O)c2c(C)[nH]c(C)c2C(=O)N2CCCCC2)CC1	none
Cc1cccc(NC(=O)c2cc(=O)c3ccccc3o2)c1	DRD3 antagonist inconclusive
Cc1ccc(C)c(NS(=O)(=O)c2ccc3c4c(cccc24)C(=O)N3)c1	none (no result: ATXN2 expr inh, IL1B secr inh, Integrin act MD, S2 tox, DRD3 antagonist)
O=C(CSc1nc2[nH]ncc2c(=O)[nH]1)NCc1ccc(F)cc1	DRD3 antagonist -50.1
COc1ccccc1N1CCN(C(=O)c2sc3nc(-c4ccccc4)cn3c2C)CC1	IL1B secr inh -76
Cc1ccccc1OCC(O)CNC1CCC(NCC(O)COc2ccccc2C)CC1 (stereo not given)	ATXN2 expr inh inconclusive, IL1B secr inh -98, S2 tox inconclusive
CC(C)Sc1nc(N)c2c3c(sc2n1)CN(C)CC3	DRD3 antagonist -57.8
Cc1nnc(N/N=C/c2c(Cl)cccc2Cl)n1N	IL1B secr inh -104.6
CC(=O)[C@H]1[C@@H]2C(=O)N(c3cccc(Cl)c3)C(=O)[C@@H]2[C@H]2c3ccccc3C=CN21	none
COc1cccc(CNc2cnc3ccccc3c2)c1O	IL1B secr inh -54.3
COCc1ccc(-c2c(-c3ccc(OC)cc3)oc(=O)c3cc(OC)c(OC)cc23)cc1	DRD3 agonist 34.0
CSc1ccc(C(=O)NCC(=O)O)cc1[N+](=O)[O-]	none
O=Cc1c[nH]c2ccc(NC(=O)OCc3ccccc3)cc12	IL1B secr inh inconclusive
